# Measured values published in ChEMBL document CHEMBL3988442, “University of Dundee, Small-Polar-MMV Screening Library” (2021).
# For some of these results: Results with a measured potency or affinity are listed apart.
# What was measured:
# Design in all cases: scale not given: direction of the effect not stated beside the values
# [1] = target: Protein translocase subunit SecA (Escherichia coli (strain K12)) (UniProt P10408); assay: Assay to Identify E. coli SecA ATPase Inhibitors; assay type: functional; conditions: 30 µM
# [2] = target: T1, Ubiquitin-activating enzyme e1, putative (Leishmania donovani (strain BPK282A1)) (UniProt E9BSI1); assay: Leishmania donovani Ubiquitin Activating Enzyme (LdE1); assay type: functional; conditions: 30 µM
# T1 sequence (whole entry): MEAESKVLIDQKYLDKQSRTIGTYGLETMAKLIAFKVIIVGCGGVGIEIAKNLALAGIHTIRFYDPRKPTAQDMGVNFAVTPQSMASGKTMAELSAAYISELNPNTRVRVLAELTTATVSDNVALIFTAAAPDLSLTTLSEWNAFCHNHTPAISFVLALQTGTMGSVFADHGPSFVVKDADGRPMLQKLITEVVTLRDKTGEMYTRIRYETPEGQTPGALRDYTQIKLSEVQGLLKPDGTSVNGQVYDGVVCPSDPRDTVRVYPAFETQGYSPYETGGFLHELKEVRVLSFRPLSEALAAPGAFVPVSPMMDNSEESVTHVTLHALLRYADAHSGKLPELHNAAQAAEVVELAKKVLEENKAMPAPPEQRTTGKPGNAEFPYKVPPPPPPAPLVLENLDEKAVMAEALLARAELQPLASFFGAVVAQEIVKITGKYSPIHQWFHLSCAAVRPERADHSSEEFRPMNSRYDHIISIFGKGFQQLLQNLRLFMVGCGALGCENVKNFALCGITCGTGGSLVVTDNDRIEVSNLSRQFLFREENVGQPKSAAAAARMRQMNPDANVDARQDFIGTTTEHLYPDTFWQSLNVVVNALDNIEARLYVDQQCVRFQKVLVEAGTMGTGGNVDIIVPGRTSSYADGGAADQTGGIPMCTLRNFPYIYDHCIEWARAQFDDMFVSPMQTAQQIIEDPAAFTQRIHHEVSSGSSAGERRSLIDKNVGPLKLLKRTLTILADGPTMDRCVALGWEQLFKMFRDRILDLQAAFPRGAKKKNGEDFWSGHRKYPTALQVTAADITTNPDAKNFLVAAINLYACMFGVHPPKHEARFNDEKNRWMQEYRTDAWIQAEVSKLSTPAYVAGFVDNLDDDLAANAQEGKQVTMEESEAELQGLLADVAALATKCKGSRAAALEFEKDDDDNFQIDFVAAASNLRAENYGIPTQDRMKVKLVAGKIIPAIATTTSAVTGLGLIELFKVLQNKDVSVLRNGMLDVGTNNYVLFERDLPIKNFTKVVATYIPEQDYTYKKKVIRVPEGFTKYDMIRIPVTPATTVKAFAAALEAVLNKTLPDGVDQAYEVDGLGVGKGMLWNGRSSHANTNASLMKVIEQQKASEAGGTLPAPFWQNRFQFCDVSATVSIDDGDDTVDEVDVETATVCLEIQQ
# [3] = target: AMP-activated protein kinase, AMPK (Homo sapiens) (UniProt P54646+O43741+P54619+Q9UGJ0+Q9Y478+Q13131+Q9UGI9); assay: AMP-dependent Kinase enzyme assay. An in vitro enzyme assay that detects ADP turnover that is directly proportional to AMPK activity. This uses naive AMPK that is activated during the assay with MK-8722; assay type: functional; conditions: 30 µM
# [4] = target: Sialic acid-binding Ig-like lectin 9 (Homo sapiens) (UniProt Q9Y336); assay: Hs-Siglec9 ALPHAscreen SOP 20170721; conditions: 10 µM
# Trypanosoma cruzi = assay: Trypanosoma cruzi phosphomannomutase and mannose-1-phosphate guanylyltransferase assay; assay type: functional; conditions: 10 µM
# [5] = target: T2, Arginase-2, mitochondrial (Homo sapiens) (UniProt P78540); assay: in vitro enzyme assay to detect the production of urea directly proportional to the activity of Arginase II; assay type: functional; conditions: 33.3 µM; note: in the data most compounds retested in dose-response had high values
# T2 sequence (whole entry): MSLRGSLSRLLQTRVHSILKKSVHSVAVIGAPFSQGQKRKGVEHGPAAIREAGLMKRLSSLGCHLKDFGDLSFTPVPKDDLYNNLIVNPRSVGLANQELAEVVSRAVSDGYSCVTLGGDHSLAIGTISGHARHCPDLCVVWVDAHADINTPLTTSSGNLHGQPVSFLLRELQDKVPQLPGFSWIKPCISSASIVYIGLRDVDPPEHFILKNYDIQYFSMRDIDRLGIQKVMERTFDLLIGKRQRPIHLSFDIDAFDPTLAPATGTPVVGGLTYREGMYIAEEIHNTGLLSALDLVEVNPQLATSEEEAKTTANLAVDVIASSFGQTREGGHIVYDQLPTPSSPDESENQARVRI
# [6] = target: T3, Proteasome subunit beta (Trypanosoma cruzi) (UniProt O96673); assay: Trypanosoma cruzi proteasome chymotrypsin-like activity (TcProtChymo) assay.; note: in the data most compounds retested in dose-response had high values; assay type: functional; conditions: 9.37 µM
# T3 sequence (whole entry): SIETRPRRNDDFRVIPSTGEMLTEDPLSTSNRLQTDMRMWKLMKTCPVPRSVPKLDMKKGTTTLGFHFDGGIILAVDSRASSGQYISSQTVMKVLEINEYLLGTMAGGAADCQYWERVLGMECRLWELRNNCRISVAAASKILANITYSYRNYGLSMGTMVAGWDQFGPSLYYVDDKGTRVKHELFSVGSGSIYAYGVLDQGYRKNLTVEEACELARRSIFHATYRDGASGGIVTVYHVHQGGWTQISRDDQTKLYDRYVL
# Homo sapiens = organism: Homo sapiens; assay: To identify inhibition of the IFN signalling (Jak-Stat) pathway via expression of an eGFP reporter gene under the control of an IFN-stimulated response element (ISRE) containing MxA promoter.; assay type: functional; conditions: 30 µM
# [7] = target: T4, Tyrosyl-tRNA synthetase, putative (Trypanosoma cruzi (strain CL Brener)) (UniProt Q4DSP6); assay: Trypanosoma cruzi tyrosyl tRNA synthetase (TcYRS) _High Tyrosine SOP; assay type: functional; conditions: 30 µM; note: in the data most compounds retested in dose-response had high values
# T4 sequence (whole entry): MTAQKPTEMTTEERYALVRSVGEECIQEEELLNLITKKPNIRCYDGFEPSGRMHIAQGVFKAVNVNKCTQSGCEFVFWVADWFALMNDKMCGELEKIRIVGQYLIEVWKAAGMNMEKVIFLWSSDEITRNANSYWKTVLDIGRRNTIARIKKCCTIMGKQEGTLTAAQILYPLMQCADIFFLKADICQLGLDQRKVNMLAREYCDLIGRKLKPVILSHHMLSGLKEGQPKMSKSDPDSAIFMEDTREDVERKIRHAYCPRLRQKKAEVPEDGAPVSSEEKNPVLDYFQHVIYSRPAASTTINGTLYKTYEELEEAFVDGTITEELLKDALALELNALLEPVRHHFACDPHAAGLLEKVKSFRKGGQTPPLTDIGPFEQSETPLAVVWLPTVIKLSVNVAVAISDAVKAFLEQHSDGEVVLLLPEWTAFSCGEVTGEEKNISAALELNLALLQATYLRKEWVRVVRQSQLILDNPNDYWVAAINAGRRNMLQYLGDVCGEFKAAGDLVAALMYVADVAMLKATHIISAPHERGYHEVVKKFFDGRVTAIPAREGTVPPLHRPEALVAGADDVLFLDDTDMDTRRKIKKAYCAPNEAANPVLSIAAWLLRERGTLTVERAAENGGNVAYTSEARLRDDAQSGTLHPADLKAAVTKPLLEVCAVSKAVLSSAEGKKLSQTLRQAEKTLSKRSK
# [8] = target: T4, Tyrosyl-tRNA synthetase, putative (Trypanosoma cruzi (strain CL Brener)); assay: Trypanosoma cruzi tyrosyl tRNA synthetase (TcYRS) SOP; assay type: functional; conditions: 30 µM
# [9] = target: Chromo domain-containing protein 1 (Saccharomyces cerevisiae (strain ATCC 204508 / S288c) (Baker's yeast)) (UniProt P32657); assay: ScCHD-1 Enzyme Inhibition Assay; assay type: functional; conditions: 30 µM; note: in the data most compounds retested in dose-response had high values
# Sequence of Chromo domain-containing protein 1 (Saccharomyces cerevisiae (strain ATCC 204508 / S288c) (Baker's yeast)) (P32657 whole entry, the tested form may be a part): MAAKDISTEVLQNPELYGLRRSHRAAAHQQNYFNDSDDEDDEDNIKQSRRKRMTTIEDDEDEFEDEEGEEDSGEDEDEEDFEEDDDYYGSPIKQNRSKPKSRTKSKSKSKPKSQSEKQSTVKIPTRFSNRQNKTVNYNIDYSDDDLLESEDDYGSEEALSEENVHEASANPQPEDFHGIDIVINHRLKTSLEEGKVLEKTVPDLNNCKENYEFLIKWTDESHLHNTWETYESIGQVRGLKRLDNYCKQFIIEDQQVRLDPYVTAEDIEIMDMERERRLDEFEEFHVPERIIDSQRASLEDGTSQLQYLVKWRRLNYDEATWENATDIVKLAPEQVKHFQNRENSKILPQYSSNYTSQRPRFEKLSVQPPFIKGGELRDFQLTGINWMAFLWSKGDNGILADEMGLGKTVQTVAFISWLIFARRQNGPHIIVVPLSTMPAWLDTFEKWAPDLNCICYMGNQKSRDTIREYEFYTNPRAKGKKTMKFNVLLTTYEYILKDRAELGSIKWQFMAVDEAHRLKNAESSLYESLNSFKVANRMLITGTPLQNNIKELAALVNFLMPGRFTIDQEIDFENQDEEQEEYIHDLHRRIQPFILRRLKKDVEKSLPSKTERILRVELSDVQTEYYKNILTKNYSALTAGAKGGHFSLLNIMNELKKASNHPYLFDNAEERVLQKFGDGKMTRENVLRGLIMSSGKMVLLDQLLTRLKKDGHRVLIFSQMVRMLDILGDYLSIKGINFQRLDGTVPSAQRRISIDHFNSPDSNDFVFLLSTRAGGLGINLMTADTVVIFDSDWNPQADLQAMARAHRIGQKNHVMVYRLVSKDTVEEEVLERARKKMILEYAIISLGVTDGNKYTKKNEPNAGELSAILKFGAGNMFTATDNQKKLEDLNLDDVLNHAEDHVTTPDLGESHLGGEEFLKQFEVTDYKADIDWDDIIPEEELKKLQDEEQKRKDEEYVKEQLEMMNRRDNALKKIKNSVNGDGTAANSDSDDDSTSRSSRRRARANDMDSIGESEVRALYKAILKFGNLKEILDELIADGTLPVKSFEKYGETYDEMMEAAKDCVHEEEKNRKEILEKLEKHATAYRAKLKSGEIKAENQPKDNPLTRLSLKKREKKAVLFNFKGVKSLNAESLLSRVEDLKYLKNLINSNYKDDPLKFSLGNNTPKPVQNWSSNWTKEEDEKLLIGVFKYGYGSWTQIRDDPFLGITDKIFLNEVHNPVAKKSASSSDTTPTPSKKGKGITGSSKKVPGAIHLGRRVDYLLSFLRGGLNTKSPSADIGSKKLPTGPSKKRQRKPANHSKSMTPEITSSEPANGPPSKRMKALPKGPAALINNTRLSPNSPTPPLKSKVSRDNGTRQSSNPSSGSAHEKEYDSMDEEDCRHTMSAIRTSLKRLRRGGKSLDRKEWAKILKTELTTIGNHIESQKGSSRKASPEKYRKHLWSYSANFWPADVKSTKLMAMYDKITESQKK
# Sequence of Sialic acid-binding Ig-like lectin 9 (Homo sapiens) (Q9Y336 whole entry): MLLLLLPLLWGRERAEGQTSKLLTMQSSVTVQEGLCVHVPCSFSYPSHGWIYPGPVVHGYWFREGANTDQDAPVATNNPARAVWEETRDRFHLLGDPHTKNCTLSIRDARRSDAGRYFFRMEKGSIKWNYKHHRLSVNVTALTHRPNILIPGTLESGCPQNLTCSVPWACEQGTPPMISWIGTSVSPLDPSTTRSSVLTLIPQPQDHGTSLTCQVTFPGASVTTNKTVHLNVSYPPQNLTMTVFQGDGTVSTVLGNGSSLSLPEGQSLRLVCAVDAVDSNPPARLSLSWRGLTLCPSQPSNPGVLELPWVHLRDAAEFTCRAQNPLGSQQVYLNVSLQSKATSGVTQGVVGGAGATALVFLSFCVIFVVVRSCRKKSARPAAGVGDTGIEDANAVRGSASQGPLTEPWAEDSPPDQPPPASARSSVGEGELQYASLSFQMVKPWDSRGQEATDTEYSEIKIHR
# Sequence of Protein translocase subunit SecA (Escherichia coli (strain K12)) (P10408 whole entry): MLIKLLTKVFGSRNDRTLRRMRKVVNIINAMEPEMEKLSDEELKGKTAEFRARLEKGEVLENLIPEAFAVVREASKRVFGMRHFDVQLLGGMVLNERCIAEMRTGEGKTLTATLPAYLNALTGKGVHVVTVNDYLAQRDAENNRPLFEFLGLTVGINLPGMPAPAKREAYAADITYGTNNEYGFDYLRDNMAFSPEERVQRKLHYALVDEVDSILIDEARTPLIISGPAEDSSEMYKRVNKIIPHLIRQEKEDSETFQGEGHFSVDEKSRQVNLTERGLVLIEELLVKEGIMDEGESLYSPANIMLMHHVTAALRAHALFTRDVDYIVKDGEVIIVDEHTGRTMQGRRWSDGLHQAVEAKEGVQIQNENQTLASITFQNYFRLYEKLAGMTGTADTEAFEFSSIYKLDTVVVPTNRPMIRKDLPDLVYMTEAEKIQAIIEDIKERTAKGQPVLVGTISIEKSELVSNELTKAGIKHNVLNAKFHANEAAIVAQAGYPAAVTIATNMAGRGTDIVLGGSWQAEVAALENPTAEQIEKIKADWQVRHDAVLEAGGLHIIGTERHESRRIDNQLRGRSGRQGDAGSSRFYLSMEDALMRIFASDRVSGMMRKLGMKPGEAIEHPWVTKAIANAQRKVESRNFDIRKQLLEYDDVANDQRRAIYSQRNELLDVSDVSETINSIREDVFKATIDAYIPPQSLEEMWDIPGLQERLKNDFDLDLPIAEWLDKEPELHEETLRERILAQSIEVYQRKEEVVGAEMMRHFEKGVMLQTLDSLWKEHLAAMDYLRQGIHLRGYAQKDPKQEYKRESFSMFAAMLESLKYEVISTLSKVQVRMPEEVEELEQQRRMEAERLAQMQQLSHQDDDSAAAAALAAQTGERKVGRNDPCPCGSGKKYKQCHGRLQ
SMILES,Percent Effect [1],Percent Effect [2],Percent Effect [3],Percent Effect [4],Percent Effect (Trypanosoma cruzi),Percent Effect [5],Percent Effect [6],Percent Effect (Homo sapiens),Percent Effect [7],Percent Effect [8],Percent Effect [9]
c1ncn(CC2CN(Cc3csc(C4CCCC4)n3)CCO2)n1 (configuration not stated),-7.65%,15.8%,-7.05%,15.7%,3.46%,-1.44%,-2.79%,2.48%,4.43%,23.5%,-9.07%
CSc1ccc(C(CN)N2CCc3sccc3C2)cc1 (configuration not stated),0.534%,-15.8%,-4.11%,-9.22%,3.6%,-5.92%,6.42%,39.7%,17%,28.6%,1.73%
CCS(=O)(=O)CC(=O)NC(c1ccc(F)cc1)C1CCCC1 (configuration not stated),-5.43%,0%,132%,2.49%,-4.58%,-2.37%,17%,6.16%,3.19%,5.2%,-4.36%
CCNC(=O)N1CCCC(c2noc(CC)n2)C1 (configuration not stated),-3.36%,13%,3.81%,9.2%,4.6%,3.16%,5.09%,7.39%,5.71%,11.8%,-13.2%
CCOC(C)c1nc(CN2CCC(CNC(C)=O)CC2)cs1 (configuration not stated),-1.27%,0%,-5.03%,0.273%,1.93%,-2.86%,8.97%,-19.2%,-0.529%,-2.44%,-2.65%
CCc1nc(CC(=O)NCC(Cc2ccc(F)cc2)C(N)=O)cs1 (configuration not stated),-8.91%,5.26%,-6.2%,10.1%,7.89%,-3.55%,-2.21%,11.5%,4.25%,13%,-14.4%
CCC(C)NC(=O)c1ccccc1-n1cnnn1 (configuration not stated),-6.55%,5.33%,0.166%,2.83%,-0.292%,5.21%,12.2%,3.8%,9.29%,16.1%,-6.11%
CN(Cc1cnn(C)c1)C(=O)NC1CCC(O)CC1 (configuration not stated),-2.67%,4.17%,-6.32%,15.8%,2.82%,9.71%,13%,-3.51%,0%,2.56%,-2.95%
O=C(c1n[nH]c2c1CCN(Cc1nccs1)C2)N1CCCC1,-4.94%,5.41%,-4.39%,22.5%,4.4%,0.744%,8.33%,-0.319%,5.38%,6.17%,-10.3%
CCOC1CCN(C(=O)c2cnn(-c3ccccc3Cl)c2)CC1,-4.12%,8.11%,-9.38%,9.51%,0.283%,0.802%,2.34%,4.91%,6.4%,16.1%,-0.798%
O=C(Nc1ccc(N2CCCC2)nc1)N1CCc2sccc2C1,-5.59%,2.7%,0.616%,0.939%,-8.59%,-0.833%,22.1%,7.44%,13.9%,13.4%,1.64%
O=C(c1ccc(Br)o1)N1CCN(Cc2ccc(OC(F)(F)F)cc2)CC1,-1.82%,5.48%,27.2%,-16.1%,-1.96%,-0.455%,8.87%,37.2%,2.15%,7.5%,-3.29%
O=C(NCCc1ccn(-c2ccccc2)n1)N1CCC1,-2.79%,15.6%,-0.615%,-16.6%,1.67%,-2.32%,25.5%,4.57%,5.71%,25.9%,-20.8%
Cc1cccc2c1cnn2CCCNC(=O)C(C)C,-4.75%,13%,0.24%,14.3%,7.96%,-5.52%,6.16%,5.24%,5.38%,11.1%,-0.927%
CC(C)C(=O)N1CCCC(c2ncncc2-c2ccncc2)C1 (configuration not stated),-0.489%,10.7%,4.63%,-4.06%,5.91%,-4.89%,6.61%,-4.43%,1.06%,8.97%,-4.02%
Cc1ncnc2c1CCN(Cc1ccc3c(c1)OCO3)CC2,-2.54%,13.7%,-1.53%,8.83%,3.97%,1.2%,6.08%,-10.2%,3.12%,11.1%,-2.7%
CC(C(=O)N1CCCN(c2ccc(C#N)cc2)CC1)n1ccnc1 (configuration not stated),-5.97%,15.8%,-5.83%,-1.34%,3.01%,6.13%,8.52%,-7.67%,8.33%,19.5%,-17.9%
